# Compound activity (PubChem BioAssay)
# The list is not random: actives were taken first. Their share in the collection is about 4.7%.
# TRHR enhancer: allosteric enhancers of human TRH receptor. P34981. enhancement, % at 2 µM. actives 0.66% (n = 360,000). AID 493056. TRHR cells, fluo-8 calcium fluorescence, EC20 TRH enhancement; in the data active = enhancement above about 30%; note: 0% is about no effect
#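 TRHR-expressing cells loaded with fluo-8 calcium dye were read kinetically (ex 480/em 530) during compound addition, then stimulated with an EC20 of TRH (10 nM final). Enhancement of the Gq-mediated intracellular calcium response was scored.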
# D1 potentiator: enhances dopamine response at the human D1 receptor; P21728; HEK293 TREx D1 cells, calcium flux, dopamine EC20 potentiation; potentiation, % at 10 µM; actives 0.036% (n = 360,000); AID 504651; in the data active = potentiation above about 30%; note: 0% is about no effect
# Target sequence (P21728 whole entry, looked up): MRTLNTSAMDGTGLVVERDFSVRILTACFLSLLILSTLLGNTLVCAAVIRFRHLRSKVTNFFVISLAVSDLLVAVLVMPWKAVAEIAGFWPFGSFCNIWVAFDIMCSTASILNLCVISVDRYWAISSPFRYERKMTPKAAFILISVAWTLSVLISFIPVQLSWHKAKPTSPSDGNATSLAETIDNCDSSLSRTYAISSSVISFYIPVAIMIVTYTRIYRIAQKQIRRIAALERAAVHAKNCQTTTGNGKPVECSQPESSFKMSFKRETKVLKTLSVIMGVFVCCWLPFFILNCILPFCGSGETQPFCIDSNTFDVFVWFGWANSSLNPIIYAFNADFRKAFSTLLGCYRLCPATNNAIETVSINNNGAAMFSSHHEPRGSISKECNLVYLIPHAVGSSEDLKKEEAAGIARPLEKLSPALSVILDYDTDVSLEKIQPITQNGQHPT
# TRHR ag: agonists of human TRH receptor; actives 0.18% (n = 360,000); activation, % at 2 µM; AID 493084; TRHR cells, calcium flux fluo-8, FDSS agonist mode; note: 0% is about no effect
#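 Fluo-8-loaded TRHR cells; 10 s baseline, compound added, kinetic Ca2+ fluorescence read 1/s, agonist mode.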
# D1 ag: human D1 receptor agonism. P21728. HEK293 T-REx D1 cells, calcium flux, agonist mode. activation, % at 2 µM. actives 1% (n = 360,000); note: 0% is about no effect
#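 Agonism was scored from calcium flux recorded over 180 s (1 read/s) after pintool compound addition, following a 10-cycle baseline. Cells were inducible force-coupled HEK293 TREx D1, plated overnight at 30 C and loaded with no-wash calcium dye.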
# D1 antagonist: human D1 dopamine receptor antagonism. activity change, negative = inhibition, % at 10 µM. AID 504652. P21728. HEK293 TREx D1 cells, calcium flux, dopamine EC80; hits give low values. actives 3.2% (n = 360,000); in the data active = activity change below about -30%; note: % is set by controls: 0 for no effect and ±100 for the full control effect
#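 Tetracycline-induced HEK293 T-REx cells with force-coupled D1 receptor were loaded with a no-wash calcium dye. Compound was added after a 10 s baseline and read kinetically for 180 s; EC80 dopamine was then added and calcium flux followed another 180 s.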
# Numbers without * were called inactive; · = not tested or not shown. Cut-off read from the data, not from the text of the source, unless noted: active = activation above about 30%; inactive = the rest.
SMILES,TRHR enhancer,D1 potentiator,TRHR ag,D1 ag,D1 antagonist
COCCCNC(=O)c1c(NC(=O)Cc2coc3cc(C)cc(C)c23)sc2c1CCCC2,-1.1,0.8,0.7,2.0,-8.1
O=C(NCCCN1CCOCC1)c1ccccc1N1C(=O)[C@@H]2Cc3c([nH]c4ccccc34)C(c3cccc(Cl)c3)N2C1=O (stereo partly drawn),0.9,-8.6,1.0,9.6,-46.2*
COc1cccc(/C=C/C(=O)OCC(=O)Nc2ccccc2Sc2ccccc2)c1,4.2,-0.2,2.5,24.6,-4.4
CN(CC(=O)Nc1cc(S(=O)(=O)N2CCCCCC2)ccc1Cl)Cc1ccc2c(c1)OCO2,3.0,-3.3,2.2,6.1,3.2
N#C/C(=C\c1coc2ccccc2c1=O)C(N)=S,1.2,5.8,-0.7,2.7,11.4
O=C(NCCc1cccs1)C1CCC(=O)N(CCc2cccc(F)c2)C1 (stereo not drawn),-8.0,1.6,0.4,-0.8,2.4
Cc1ccc(C2=NS(=O)(=O)N(C)C(C(=O)NCc3cccs3)=C2)cc1,-3.4,-12.3,-0.5,2.7,-17.7
COc1ccc(NS(=O)(=O)c2ccc(N3CCCCC3)c(N)c2)cc1,-6.7,-6.7,2.3,25.6,-21.7
COc1ccc(Cl)c(N2CCN(CCCNC(=O)Nc3ccc(C)cc3)CC2)c1,6.6,-21.3,-0.9,29.2,-59.6*
CCOC(=O)/C=C/[C@H]1CC(c2ccccc2)(c2ccccc2)CO1,-3.4,-4.7,-0.2,9.3,·
Cc1cc(-c2ccc(C(C)C)c(S(=O)(=O)NCCN3CCC(C)CC3)c2)on1,25.0,-6.4,-0.2,44.2*,-29.5
O=C(NCc1ccccn1)C(=O)Nc1cc2c3c(c1)CC(=O)N3CCC2,0.2,-4.1,-0.1,-0.1,-14.7
O=C(CN1C(=O)NC2(CCCC2)C1=O)NCCc1ccc(Cl)cc1Cl,5.1,-0.1,-0.1,-0.5,-1.7
C=CCn1cn[nH]c1=S,2.5,-2.5,0.9,-1.8,·
Cc1ccc(N2CC(NC(=O)C3CCCC3)CC2=O)cc1 (stereo not drawn),4.3,-0.1,0.3,-1.6,·
CCOC(=O)c1cnc2c(ccc3ccccc32)c1Cl,-8.4,-2.4,0.2,2.9,-52.9*
COc1ccc(S(=O)(=O)N2CCN(Cc3ccc(Cl)cc3)CC2)cc1,-0.8,-1.6,-1.2,2.6,9.7
CCCn1c2ccccc2c2cnn(CC(=O)Nc3ccc(C)cc3Br)c(=O)c21,-11.3,-2.2,0.7,-1.0,-0.4
CCOC(=O)N1CCc2c(sc3ncn(Cc4ccc(F)cc4)c(=O)c23)C1,-4.8,-3.4,-0.1,1.8,15.6
O=C(CNC(=O)c1ccc2cc[nH]c2c1)OC(C(=O)Nc1cc(C(F)(F)F)ccc1Cl)c1ccccc1 (stereo not drawn),-4.0,-2.3,-1.9,6.6,-7.2
COc1cccc(CN2CCN(Cc3cc4ccccc4[nH]3)CC2CCO)c1 (stereo not drawn),-17.1,-1.2,15.4,72.1*,-48.9*
O=C(NCc1cccnc1)c1nc(-c2ccc(C(F)(F)F)cc2)no1,-1.0,-5.9,-0.2,14.2,-39.7*
Cc1c(C)c2ccc(Oc3ccc([N+](=O)[O-])cc3C(F)(F)F)c(C)c2oc1=O,-0.8,-3.5,0.4,2.7,-33.3*
O=S(=O)(NCC1CCCO1)c1ccccc1 (stereo not drawn),0.0,-2.3,-0.2,0.5,1.4
Cc1c(-c2cccc(NC(=O)Nc3ccccc3)c2)nc2ncccn12,-4.5,0.9,0.0,0.8,-56.4*
SMILES,TRHR enhancer,D1 potentiator,TRHR ag,D1 ag,D1 antagonist
CCOc1ccccc1NC(=O)COC(=O)CN(C)S(=O)(=O)c1ccc(C)cc1,1.3,-7.5,-0.3,25.0,-45.1*
N#C/C(=C\c1ccc[nH]1)C(=O)Nc1ccccc1F,1.9,-4.8,1.4,0.5,-31.2*
COCCOC(=O)c1c(NC(=O)CNCc2ccco2)sc(C(N)=O)c1C,-3.8,-5.2,1.1,4.3,-34.6*
Cc1cc(C)cc(N(CCC#N)C(=O)CSC2=Nc3ccccc3C3CC=NN23)c1 (stereo not drawn),33.6*,-1.3,0.5,3.3,11.0
O=C(c1ccc(Br)cc1)N1CCN(Cc2ccccc2)CC1,4.1,-30.4,-0.2,1.2,-57.0*
CCOc1ccccc1N(CC)C(=O)c1cc2c(=O)n(CC)c3ccccc3c2s1,50.0*,-4.5,-0.5,5.2,0.5
Fc1ccccc1CNc1nc(-c2cccnc2)nc2ccccc12,11.9,·,3.5,0.8,-59.7*
NS(=O)(=O)c1ccc(CCNC(=O)COC(=O)C2CCC2)cc1,33.2*,-2.0,-0.1,0.3,4.9
